PubChem BioAssay (NCATS)
Inconclusive results are not listed. A call without a number means that no potency is given here. The source made the active and inactive calls. Calls follow the shape of the dose curve; as a rule, active = well fitted cell-killing curve with a large enough effect; inconclusive = small, poorly fitted or top-dose-only effect, or effect the other way; inactive = no such curve, though single readings can be large or run the other way.

Test: Quantitative High-Throughput drug screen in 47 multiple myeloma cell lines against the NCATS MIPE library collection: EJM_DSMZ cell viability assay (AID 1918926; also: nearly all actives have a fitted effect of over 30% in size)
Details: EJM myeloma cell viability, CellTiter-Glo ATP, 48 h; series mostly up to 45.8 µM
Source text: PI: Beverly A. Mock Ph.D.
Laboratory of Cancer Biology and Genetics,
Center for Cancer Research, National Cancer Institute,
National Institute of Health, Bethesda, Maryland
Drug resistance and disease progression are common in multiple myeloma (MM) patients, underscoring the need for new therapeutic combinations. […] We hypothesized that effective combinations would reduce MYC expression and enhance p16 activity. […] These preclinical data identify potentially useful drug combinations for evaluation in drug-resistant MM and reveal potential mechanisms of combined drug sensitivity.
Described herein is the primary MIPE qHTS used to cherrypick compounds. Validated compounds were then further tested for potential synergistic activiy.
[1] Peat TJ, Gaikwad SM, Dubois W, Gyabaah-Kessie N, Zhang S, Gorjifard S, Phyo Z, Andres M, Hughitt VK, Simpson RM, Miller MA, Girvin AT, Taylor A, Williams D, D'Antonio N, Zhang Y, Rajagopalan A, Flietner E, Wilson K, Zhang X, Shinn P, Klumpp-Thomas C, McKnight C, Itkin Z, Chen L, Kazandijian D, Zhang J, Michalowski AM, Simmons JK, Keats J, Thomas CJ, Mock BA. Drug combinations identified by high-throughput screening promote cell cycle transition and upregulate Smad pathways in myeloma. Cancer Lett. 2023 Aug 1;568:216284. doi: 10.1016/j.canlet.2023.216284. Epub 2023 Jun 24. PMID: 37356470; PMCID: PMC10408729.
SEQUENCE No. (e.g., 1, 2, 3, etc.); […] (e.g., Cells, Incubation, Reagent, etc.); VALUE and DESCRIPTION.
1; Cells; 5 uL; white, solid bottom 1536-well Greiner assay plate.
2; Compounds; 23 nL; Kalypsis pin tool (Wako USA) equipped with a 1536-well pin head to transfer to the assay plates.
3; Incubation; 48 hours; 37C incubation.
4; Reagent;5uL; CellTiter Glo (Promega).
5; Detector; 425V; Luminescence; Viewlux PerkinElmer.
NOTES (numbers refer to Sequence numbers above)
1. The cell-based screening methods employed in this study were like those previously published. Briefly, the corresponding myeloma cell lines were screened in 1,536-well plates with 500 cells, 5-uL per well for inhibition of cell viability (assessed by measuring ATP levels with CellTiterGlo).
2. NCATS MIPE 4.0 library of approved and investigational drugs were added using the Kalypsis pin tool. Wells treated with DMSO only for 100% viability and media only wells for 0% viability were used as controls.
3. The assay plates were covered and incubated for 48 hours in a 37C, 5% CO2 incubator with controlled humidity.
4. After 48 hours, CellTilter-GloTM luminescent substrate mix (Promega) reagent was added to the assay plate and plates we incubated for 5 min at room temperature.
5. Signal was measured as median relative luminescence units on a ViewLux (PerkinElmer) multiplate reader.
[1] Heske CM, Davis MI, Baumgart JT, Wilson K, Gormally MV, Chen L, Zhang X, Ceribelli M, Duveau DY, Guha R, Ferrer M, Arnaldez FI, Ji J, Tran HL, Zhang Y, Mendoza A, Helman LJ, Thomas CJ. Matrix Screen Identifies Synergistic Combination of PARP Inhibitors and Nicotinamide Phosphoribosyltransferase (NAMPT) Inhibitors in Ewing Sarcoma. Clin Cancer Res. 2017 Dec 1;23(23):7301-7311. doi: 10.1158/1078-0432.CCR-17-1121. Epub 2017 Sep 12. PMID: 28899971; PMCID: PMC6636827.
Potency is read from the fitted curve at half-maximal effect.

| SMILES | Potency |
| --- | --- |
| COc1cc(NS(=O)(=O)c2ccc(N)cc2)nc(OC)n1 | inactive |
| CC[C@H](C)C(=O)O[C@H]1C[C@@H](C)C=C2C=C[C@H](C)[C@H](CC[C@@H]3C[C@@H](O)CC(=O)O3)[C@H]21 | inactive |
| C[C@@H](CN1CC(=O)NC(=O)C1)N1CC(=O)NC(=O)C1 | inactive |
| O=C(NCC1CN(c2ccc(N3CCOCC3=O)cc2)C(=O)O1)c1ccc(Cl)s1 (stereo not given) | inactive |
| Cc1cc(NS(=O)(=O)c2ccc(N)cc2)no1 | inactive |
| Oc1c(Cl)cc(Cl)c2cccnc12 | 6620 nM (active) |
| C[C@@H]1CN(c2c(F)c(N)c3c(=O)c(C(=O)O)cn(C4CC4)c3c2F)C[C@H](C)N1 | inactive |
| CN(C)c1ccc(C(=C2C=CC(=[N+](C)C)C=C2)c2ccc(N(C)C)cc2)cc1 | 148 nM (active) |
| CC1=C(C(=O)O)N2C(=O)[C@@H](NC(=O)C(N)c3ccccc3)[C@H]2SC1 (stereo not given in full) | inactive |
| CC(C)OC(=O)C(C(=O)OC(C)C)=C1SC=CS1 | inactive |
| CCn1cc(C(=O)O)c(=O)c2cc(F)c(N3CCN(C)CC3)cc21 | inactive |
| Nc1nc(F)nc2c1ncn2[C@@H]1O[C@H](CO)[C@@H](O)[C@@H]1O | 418 nM (active) |
| CCOCC(O)COc1ccc(NC(=O)CC[S+](C)C)cc1 (stereo not given) | inactive |
| CN1CCCC(n2nc(Cc3ccc(Cl)cc3)c3ccccc3c2=O)CC1 (stereo not given) | 1050 nM (active) |
| CC(C(=O)O)c1ccc2c(c1)CC(=O)c1ccccc1S2 (stereo not given) | inactive |
| O=C(O)c1cccnc1 | inactive |
| O=C(O)c1cn(C2CC2)c2cc(N3CCNCC3)c(F)cc2c1=O | inactive |
| N=C(N)c1ccc(OCCCCCOc2ccc(C(=N)N)cc2)cc1 | 14800 nM (active) |
| O=P(O)(O)C(O)(Cc1cccnc1)P(=O)(O)O | inactive |
| CN1CCN(c2c(F)cc3c(=O)c(C(=O)O)cn4c3c2OCN4C)CC1 | inactive |

| SMILES | Potency |
| --- | --- |
| COCCCOc1cc(C[C@@H](C[C@H](N)[C@@H](O)C[C@H](C(=O)NCC(C)(C)C(N)=O)C(C)C)C(C)C)ccc1OC | inactive |
| O=C(O)c1cc(=O)[nH]c(=O)[nH]1 | inactive |
| CCCc1cc(C(N)=S)ccn1 | inactive |
| Nc1ccc(S(=O)(=O)Nc2ccccn2)cc1 | inactive |
| COc1cc(NCc2ccc3nc(N)nc(N)c3c2C)cc(OC)c1OC | 8330 nM (active) |
| CCCc1nc(C)c2c(=O)[nH]c(-c3cc(S(=O)(=O)N4CCN(CC)CC4)ccc3OCC)nn12 | 9350 nM (active) |
| CCN(CC)CCn1c(=O)c(Cc2ccc(OC)cc2)nc2ccccc21 | inactive |
| CC(=O)Oc1ccccc1C(=O)Nc1ncc([N+](=O)[O-])s1 | 13600 nM (active) |
| CNS(=O)(=O)Cc1ccc2[nH]cc(CCN(C)C)c2c1 | inactive |
| CNCC[C@H](Oc1cccc2ccccc12)c1cccs1 | 935 nM (active) |
| COc1ccc(-c2ccc3cc(C(=O)O)ccc3c2)cc1C12CC3CC(CC(C3)C1)C2 | inactive |
| Nc1nc(N)nc(-c2cc(Cl)ccc2Cl)n1 | inactive |
| Cc1nnc(C(=O)NC(C)(C)c2nc(C(=O)NCc3ccc(F)cc3)c(O)c(=O)n2C)o1 | inactive |
| CC(C)(C)C(=O)OCOP(=O)(COCCn1cnc2c(N)ncnc21)OCOC(=O)C(C)(C)C | 935 nM (active) |
| COc1ccccc1OCC(O)COC(N)=O (stereo not given) | inactive |
| N[C@@H](C(=O)N[C@@H]1C(=O)N2C(C(=O)O)=C(Cl)CS[C@H]12)c1ccccc1 | inactive |
| O[C@@H](CNC[C@H](O)[C@H]1CCc2cc(F)ccc2O1)[C@@H]1CCc2cc(F)ccc2O1 | inactive |
| CC1CC2C3CCC4=CC(=O)C=C[C@]4(C)[C@@]3(F)[C@@H](O)C[C@]2(C)[C@@]1(O)C(=O)CO (stereo not given in full) | inactive |
| OC(Cn1cncn1)(Cn1cncn1)c1ccc(F)cc1F | inactive |
| CC(C)(C)NC(=O)[C@H]1CC[C@H]2[C@@H]3CC[C@H]4NC(=O)C=C[C@]4(C)[C@H]3CC[C@]12C | 662 nM (active) |
